Test results published in PMC7862700, “An all-to-all approach to the identification of sequence-specific readers for epigenetic DNA modifications on cytosine”.

Key:
Experiment in all cases: DAPPL (digital affinity profiling via proximity ligation, sequencing); 10 mM Tris-HCl pH 7.5, 50 mM NaCl, 1 mM DTT, 4% glycerol, room temperature, 30 min; GST-TFs on glutathione beads, 16-mer random dsDNA library, 0.1% formaldehyde crosslink after washing; high values mean tight binding
Conditions in all cases: protein: recombinant; tags: N-terminal GST; dsDNA, one strand shown
[1] = molecular target: T1, ERG (Homo sapiens, UniProt P11308 1-479)
T1 sequence: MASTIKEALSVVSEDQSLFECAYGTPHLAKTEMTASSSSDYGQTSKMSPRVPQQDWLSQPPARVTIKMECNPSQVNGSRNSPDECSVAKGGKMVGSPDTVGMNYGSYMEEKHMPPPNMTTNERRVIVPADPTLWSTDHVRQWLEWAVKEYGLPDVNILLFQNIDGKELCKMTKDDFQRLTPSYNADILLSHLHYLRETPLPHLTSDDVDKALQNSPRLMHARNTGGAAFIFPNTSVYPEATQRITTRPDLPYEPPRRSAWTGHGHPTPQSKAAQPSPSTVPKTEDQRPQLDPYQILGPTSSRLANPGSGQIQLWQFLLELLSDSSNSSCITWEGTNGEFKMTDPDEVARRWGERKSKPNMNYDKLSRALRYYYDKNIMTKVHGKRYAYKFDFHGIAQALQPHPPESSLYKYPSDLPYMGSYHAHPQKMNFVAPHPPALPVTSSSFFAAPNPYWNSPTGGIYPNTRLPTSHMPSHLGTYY
Outline: (§1)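 A tag-only sample was pooled with DNA-barcoded human transcription factors that had been expressed in yeast as GST fusions and captured on glutathione beads. The pools were incubated for 30 min at room temperature with 200 nmole of a random double-stranded 16-mer DNA library in Tris/NaCl/DTT/glycerol buffer, then washed, crosslinked with 0.1% formaldehyde, proximity-ligated (BsaI/T4 ligase, 1 h, 37 °C), PCR-amplified and sequenced on an Illumina NextSeq500. Binding signal is each hexamer's read frequency for a factor divided by its frequency for the tag-only sample.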

[2] = molecular target: ELF1 (Homo sapiens, UniProt P32519 1-619)
Outline: as §1

[3] = molecular target: T2, EHF (Homo sapiens, UniProt Q9NZC4 1-300)
T2 sequence: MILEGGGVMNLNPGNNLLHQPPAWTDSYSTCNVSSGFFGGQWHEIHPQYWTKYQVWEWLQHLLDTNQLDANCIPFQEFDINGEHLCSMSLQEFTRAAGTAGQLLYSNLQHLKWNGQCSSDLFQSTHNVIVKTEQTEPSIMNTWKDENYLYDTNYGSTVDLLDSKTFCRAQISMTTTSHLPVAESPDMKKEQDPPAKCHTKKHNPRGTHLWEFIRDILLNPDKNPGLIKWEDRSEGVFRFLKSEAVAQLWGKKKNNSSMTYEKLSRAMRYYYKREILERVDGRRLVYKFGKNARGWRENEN
Outline: as §1

[4] = molecular target: SPIB (Homo sapiens, UniProt Q01892 1-262)
Outline: as §1

[5] = molecular target: T3, SPIC (Homo sapiens, UniProt Q8N5J4 1-248)
T3 sequence: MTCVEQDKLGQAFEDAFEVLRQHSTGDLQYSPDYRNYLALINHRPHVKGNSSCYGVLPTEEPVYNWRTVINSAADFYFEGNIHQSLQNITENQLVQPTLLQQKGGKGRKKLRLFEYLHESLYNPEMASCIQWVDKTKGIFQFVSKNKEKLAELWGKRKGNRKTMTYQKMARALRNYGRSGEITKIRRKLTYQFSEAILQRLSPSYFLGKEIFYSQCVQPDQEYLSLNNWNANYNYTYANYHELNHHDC
Outline: as §1

[6] = molecular target: ELF4 (Homo sapiens, UniProt Q99607 1-663)
Outline: as §1

[7] = molecular target: T4, ETV2 (Homo sapiens, UniProt O00321 1-342)
T4 sequence: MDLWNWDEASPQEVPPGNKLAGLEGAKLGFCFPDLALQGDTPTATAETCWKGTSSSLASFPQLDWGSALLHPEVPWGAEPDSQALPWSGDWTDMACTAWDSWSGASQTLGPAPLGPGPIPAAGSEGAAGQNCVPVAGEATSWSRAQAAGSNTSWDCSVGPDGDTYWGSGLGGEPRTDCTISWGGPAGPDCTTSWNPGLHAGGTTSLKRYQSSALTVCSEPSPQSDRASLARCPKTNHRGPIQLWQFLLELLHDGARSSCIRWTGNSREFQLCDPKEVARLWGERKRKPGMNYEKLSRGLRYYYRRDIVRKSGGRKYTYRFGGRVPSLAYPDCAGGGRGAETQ
Outline: as §1

[8] = molecular target: T5, ELF3 (Homo sapiens, UniProt P78545 1-371)
T5 sequence: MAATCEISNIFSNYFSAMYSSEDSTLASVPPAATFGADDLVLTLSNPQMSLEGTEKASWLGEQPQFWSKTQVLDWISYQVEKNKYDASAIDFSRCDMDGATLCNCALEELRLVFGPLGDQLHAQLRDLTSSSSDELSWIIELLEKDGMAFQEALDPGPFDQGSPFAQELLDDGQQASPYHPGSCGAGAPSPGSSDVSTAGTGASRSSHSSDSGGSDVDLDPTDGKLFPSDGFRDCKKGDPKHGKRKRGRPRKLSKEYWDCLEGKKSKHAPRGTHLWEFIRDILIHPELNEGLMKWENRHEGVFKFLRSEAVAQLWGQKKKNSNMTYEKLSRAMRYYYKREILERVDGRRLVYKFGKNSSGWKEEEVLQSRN
Outline: as §1

[9] = molecular target: ETV1 (Homo sapiens, UniProt P50549 1-477)
Outline: as §1

[10] = molecular target: T6, ERF (Homo sapiens, UniProt P50548 1-548)
T6 sequence: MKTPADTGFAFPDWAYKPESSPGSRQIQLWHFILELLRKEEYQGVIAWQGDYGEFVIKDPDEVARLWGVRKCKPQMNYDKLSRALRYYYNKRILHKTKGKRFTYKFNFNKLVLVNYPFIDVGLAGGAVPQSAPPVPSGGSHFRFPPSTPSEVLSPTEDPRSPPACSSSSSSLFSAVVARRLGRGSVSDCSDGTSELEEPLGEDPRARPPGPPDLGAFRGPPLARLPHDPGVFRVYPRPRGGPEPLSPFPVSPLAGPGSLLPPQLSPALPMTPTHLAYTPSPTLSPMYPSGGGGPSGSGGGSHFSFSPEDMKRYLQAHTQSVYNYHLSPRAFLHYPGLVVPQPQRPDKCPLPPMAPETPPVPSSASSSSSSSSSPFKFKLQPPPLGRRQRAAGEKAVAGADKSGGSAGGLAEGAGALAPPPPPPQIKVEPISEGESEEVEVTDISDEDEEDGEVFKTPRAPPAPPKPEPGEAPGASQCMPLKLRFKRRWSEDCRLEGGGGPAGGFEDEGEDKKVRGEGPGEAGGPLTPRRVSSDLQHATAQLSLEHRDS
Outline: as §1

[11] = molecular target: T7, ETV3L (Homo sapiens, UniProt Q6ZN32 1-361)
T7 sequence: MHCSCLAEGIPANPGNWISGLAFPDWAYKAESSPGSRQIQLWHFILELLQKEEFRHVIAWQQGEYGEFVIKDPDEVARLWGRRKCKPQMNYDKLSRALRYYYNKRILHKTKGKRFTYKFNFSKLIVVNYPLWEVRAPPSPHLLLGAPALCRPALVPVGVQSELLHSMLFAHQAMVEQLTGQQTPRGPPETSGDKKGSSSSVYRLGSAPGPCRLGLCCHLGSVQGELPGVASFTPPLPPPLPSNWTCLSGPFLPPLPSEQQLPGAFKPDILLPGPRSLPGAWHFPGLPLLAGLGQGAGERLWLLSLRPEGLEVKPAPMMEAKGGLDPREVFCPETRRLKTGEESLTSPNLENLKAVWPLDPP
Outline: as §1

[12] = molecular target: T8, ETS2 (Homo sapiens, UniProt P15036 1-469)
T8 sequence: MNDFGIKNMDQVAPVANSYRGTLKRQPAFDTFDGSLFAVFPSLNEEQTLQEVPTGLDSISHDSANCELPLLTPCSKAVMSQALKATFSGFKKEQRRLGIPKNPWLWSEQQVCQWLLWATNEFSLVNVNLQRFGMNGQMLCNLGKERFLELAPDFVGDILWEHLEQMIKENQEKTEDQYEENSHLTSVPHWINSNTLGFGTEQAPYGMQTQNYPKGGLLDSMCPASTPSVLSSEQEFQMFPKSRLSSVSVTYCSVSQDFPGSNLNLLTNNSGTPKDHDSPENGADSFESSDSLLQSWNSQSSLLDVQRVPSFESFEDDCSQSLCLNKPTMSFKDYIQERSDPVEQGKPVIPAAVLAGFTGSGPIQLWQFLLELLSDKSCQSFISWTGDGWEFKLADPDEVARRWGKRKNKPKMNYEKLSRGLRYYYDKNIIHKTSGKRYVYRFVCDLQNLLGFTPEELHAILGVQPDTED
Outline: as §1

[13] = molecular target: T9, SPDEF (Homo sapiens, UniProt O95238 1-335)
T9 sequence: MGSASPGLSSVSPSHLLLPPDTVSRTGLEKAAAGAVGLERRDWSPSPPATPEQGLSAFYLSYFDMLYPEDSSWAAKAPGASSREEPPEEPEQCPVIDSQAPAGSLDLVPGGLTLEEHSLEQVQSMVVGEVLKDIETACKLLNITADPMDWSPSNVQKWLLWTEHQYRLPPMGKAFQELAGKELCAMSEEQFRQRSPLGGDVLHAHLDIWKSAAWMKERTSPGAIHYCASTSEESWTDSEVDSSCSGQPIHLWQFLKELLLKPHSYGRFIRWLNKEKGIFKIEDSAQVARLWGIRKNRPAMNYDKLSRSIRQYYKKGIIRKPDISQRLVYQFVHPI
Outline: as §1

[14] = molecular target: T10, ELF5 (Homo sapiens, UniProt Q9UKW6-2 1-255)
T10 sequence: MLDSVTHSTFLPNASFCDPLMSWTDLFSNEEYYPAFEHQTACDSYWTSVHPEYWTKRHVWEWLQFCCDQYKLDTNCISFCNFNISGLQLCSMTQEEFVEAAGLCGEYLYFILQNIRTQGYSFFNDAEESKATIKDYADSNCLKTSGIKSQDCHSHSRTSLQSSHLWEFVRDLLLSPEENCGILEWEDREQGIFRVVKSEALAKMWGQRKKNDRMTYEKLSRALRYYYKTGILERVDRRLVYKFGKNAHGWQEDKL
Outline: as §1

[15] = molecular target: T11, ETV3 (Homo sapiens, UniProt P41162-2 1-143)
T11 sequence: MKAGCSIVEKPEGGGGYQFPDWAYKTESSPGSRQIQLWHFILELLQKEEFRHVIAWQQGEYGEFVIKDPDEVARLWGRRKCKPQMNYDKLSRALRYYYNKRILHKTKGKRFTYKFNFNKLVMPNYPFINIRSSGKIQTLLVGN
Outline: as §1

[16] = molecular target: CRX (Homo sapiens, UniProt O43186 1-299)
Outline: as §1

Chain of ELF4 (Q99607 whole entry): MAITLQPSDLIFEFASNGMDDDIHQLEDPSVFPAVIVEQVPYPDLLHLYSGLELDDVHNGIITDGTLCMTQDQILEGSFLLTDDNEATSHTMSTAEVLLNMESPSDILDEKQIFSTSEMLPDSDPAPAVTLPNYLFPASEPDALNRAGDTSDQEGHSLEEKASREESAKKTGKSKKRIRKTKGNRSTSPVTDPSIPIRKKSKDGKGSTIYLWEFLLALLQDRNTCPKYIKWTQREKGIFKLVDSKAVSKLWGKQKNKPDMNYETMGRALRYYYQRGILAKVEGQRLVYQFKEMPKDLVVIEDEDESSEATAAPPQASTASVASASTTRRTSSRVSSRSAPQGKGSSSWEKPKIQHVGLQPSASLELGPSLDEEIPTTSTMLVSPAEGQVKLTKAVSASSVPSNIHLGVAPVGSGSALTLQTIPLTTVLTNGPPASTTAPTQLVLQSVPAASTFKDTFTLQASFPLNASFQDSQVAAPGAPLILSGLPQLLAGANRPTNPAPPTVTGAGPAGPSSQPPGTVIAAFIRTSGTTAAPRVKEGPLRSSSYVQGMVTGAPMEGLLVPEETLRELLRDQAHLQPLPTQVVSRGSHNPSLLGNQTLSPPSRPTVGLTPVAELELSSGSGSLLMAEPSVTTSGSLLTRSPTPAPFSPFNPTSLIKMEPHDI
Chain of ETV1 (P50549 whole entry): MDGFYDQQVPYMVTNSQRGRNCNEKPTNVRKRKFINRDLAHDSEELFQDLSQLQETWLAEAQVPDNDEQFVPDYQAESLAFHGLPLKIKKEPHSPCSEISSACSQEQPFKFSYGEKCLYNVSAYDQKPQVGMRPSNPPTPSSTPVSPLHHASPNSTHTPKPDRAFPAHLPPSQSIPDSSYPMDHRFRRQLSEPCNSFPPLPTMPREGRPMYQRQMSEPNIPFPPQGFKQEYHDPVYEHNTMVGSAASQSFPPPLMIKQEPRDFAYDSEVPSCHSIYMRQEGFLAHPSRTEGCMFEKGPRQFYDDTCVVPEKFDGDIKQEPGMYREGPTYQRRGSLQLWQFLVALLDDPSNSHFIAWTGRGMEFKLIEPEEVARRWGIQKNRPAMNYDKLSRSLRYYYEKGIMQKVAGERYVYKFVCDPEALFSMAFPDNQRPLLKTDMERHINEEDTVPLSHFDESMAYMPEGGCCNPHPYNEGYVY
Chain of ELF1 (P32519 whole entry): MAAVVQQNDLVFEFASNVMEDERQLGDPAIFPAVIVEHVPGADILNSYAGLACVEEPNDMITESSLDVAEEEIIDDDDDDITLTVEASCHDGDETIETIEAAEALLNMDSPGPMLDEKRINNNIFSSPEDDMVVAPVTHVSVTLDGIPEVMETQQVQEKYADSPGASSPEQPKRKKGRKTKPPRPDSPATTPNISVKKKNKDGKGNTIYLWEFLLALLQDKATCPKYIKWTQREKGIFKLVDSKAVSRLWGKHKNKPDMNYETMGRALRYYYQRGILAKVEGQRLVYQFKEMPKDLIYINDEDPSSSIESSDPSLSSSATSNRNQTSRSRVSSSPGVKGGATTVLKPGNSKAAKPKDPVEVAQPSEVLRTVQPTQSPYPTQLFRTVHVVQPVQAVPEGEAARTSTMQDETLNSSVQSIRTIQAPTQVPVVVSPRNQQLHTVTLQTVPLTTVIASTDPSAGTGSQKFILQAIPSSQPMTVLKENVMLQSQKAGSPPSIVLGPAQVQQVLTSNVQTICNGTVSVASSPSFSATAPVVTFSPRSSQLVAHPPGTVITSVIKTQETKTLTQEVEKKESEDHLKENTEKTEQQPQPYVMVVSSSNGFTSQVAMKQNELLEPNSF
Chain of SPIB (Q01892 whole entry): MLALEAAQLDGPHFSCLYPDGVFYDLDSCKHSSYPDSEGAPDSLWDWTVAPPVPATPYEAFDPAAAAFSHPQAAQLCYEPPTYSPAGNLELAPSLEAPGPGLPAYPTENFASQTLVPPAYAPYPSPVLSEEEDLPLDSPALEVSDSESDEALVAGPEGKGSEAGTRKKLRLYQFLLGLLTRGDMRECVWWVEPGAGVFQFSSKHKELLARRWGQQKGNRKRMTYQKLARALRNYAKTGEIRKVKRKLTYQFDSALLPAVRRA
Chain of CRX (O43186 whole entry): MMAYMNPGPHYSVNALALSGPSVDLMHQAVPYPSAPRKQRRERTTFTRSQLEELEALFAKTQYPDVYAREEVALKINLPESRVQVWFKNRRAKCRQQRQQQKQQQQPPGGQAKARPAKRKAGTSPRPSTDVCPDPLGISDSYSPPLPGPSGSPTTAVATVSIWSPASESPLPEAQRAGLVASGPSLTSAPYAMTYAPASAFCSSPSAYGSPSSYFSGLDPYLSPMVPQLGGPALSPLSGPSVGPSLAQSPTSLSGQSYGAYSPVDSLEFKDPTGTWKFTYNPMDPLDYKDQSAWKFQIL

GTGTCT
binding signal [1]: 1.1 fold enrichment (6-mer frequency, TF over GST control) | binding signal [2]: 1.06 fold enrichment (6-mer frequency, TF over GST control) | binding signal [3]: 1.06 fold enrichment (6-mer frequency, TF over GST control) | binding signal [4]: 1.03 fold enrichment (6-mer frequency, TF over GST control) | binding signal [5]: 1.16 fold enrichment (6-mer frequency, TF over GST control) | binding signal [6]: 1.02 fold enrichment (6-mer frequency, TF over GST control) | binding signal [7]: 1.15 fold enrichment (6-mer frequency, TF over GST control) | binding signal [8]: 1 fold enrichment (6-mer frequency, TF over GST control) | binding signal [9]: 1.09 fold enrichment (6-mer frequency, TF over GST control) | binding signal [10]: 1.06 fold enrichment (6-mer frequency, TF over GST control) | binding signal [11]: 1.09 fold enrichment (6-mer frequency, TF over GST control) | binding signal [12]: 1.03 fold enrichment (6-mer frequency, TF over GST control) | binding signal [13]: 1.09 fold enrichment (6-mer frequency, TF over GST control) | binding signal [14]: 1.13 fold enrichment (6-mer frequency, TF over GST control) | binding signal [15]: 1.02 fold enrichment (6-mer frequency, TF over GST control)

CAATCG
binding signal [5]: 1.03 fold enrichment (6-mer frequency, TF over GST control)

CTAAGG
binding signal [5]: 1.06 fold enrichment (6-mer frequency, TF over GST control) | binding signal [6]: 1.02 fold enrichment (6-mer frequency, TF over GST control) | binding signal [8]: 1.02 fold enrichment (6-mer frequency, TF over GST control) | binding signal [16]: 1.12 fold enrichment (6-mer frequency, TF over GST control) | binding signal [9]: 1.01 fold enrichment (6-mer frequency, TF over GST control)

ACGCCA
binding signal [5]: 1 fold enrichment (6-mer frequency, TF over GST control)

GGCACC
binding signal [5]: 1.03 fold enrichment (6-mer frequency, TF over GST control)
